Hit rate of the full screen: of about 39,000 compounds, about 1,500 (3.8%) were called active. Only a selection was taken, and actives are over-represented in it overall.
system: HSkMC (human skeletal muscle cells); assay: cytotoxicity call (relative viability < 0.9); conditions: 10 µM

Compound	cytotoxicity call
CO[C@@H](CN(C)S(=O)(=O)c1cccc(Cl)c1)[C@@H](C)CN([C@@H](C)CO)S(=O)(=O)c1ccc(Cl)cc1	inactive
C[C@H](CO)N1C[C@H](C)[C@H](CN(C)Cc2ccc(C(F)(F)F)cc2)Oc2ccc(NC(=O)C3CCCCC3)cc2C1=O	inactive
C=CC[C@@H](CC(=O)N[C@H](CO)Cc1ccccc1)C(=O)NCCOC(=O)[C@H](CC=C)CC(=O)OC(C)(C)C	inactive
O=C(C[C@H]1C[C@H]2c3cc(NS(=O)(=O)c4ccc(F)cc4)ccc3O[C@H]2[C@@H](CO)O1)NCc1ccccc1F	inactive
C[C@H]1CN([C@@H](C)CO)S(=O)(=O)c2ccc(/C=C/c3ccccc3)cc2O[C@@H]1CN(C)C(=O)Nc1cc(F)ccc1F	inactive
Cc1ccc(S(=O)(=O)Nc2ccc3c(c2)CC(=O)N([C@@H](C)CO)C[C@H](C)[C@H](CN(C)CC2CC2)O3)cc1	inactive
COc1ccc(NC(=O)Nc2ccc3c(c2)C(=O)N([C@H](C)CO)C[C@@H](C)[C@H](CN(C)Cc2ccc(Cl)c(Cl)c2)OCCCC[C@@H](C)O3)cc1	active
C[C@H]1Cc2c(N)nn(C)c2NC1=O	inactive
C[C@H]1CCCCO[C@@H](CN(C)S(=O)(=O)c2cccs2)[C@@H](C)CN([C@@H](C)CO)C(=O)c2cc(NC(=O)NC3CCCCC3)ccc2O1	inactive
C[C@H]1CN([C@@H](C)CO)C(=O)c2cc(NC(=O)Nc3ccc(C(F)(F)F)cc3)ccc2O[C@@H]1CN(C)Cc1ccc(C(F)(F)F)cc1	active
C[C@@H]1CN([C@@H](C)CO)S(=O)(=O)c2ccc(C#C[C@@H](C)O)cc2O[C@H]1CN(C)C(=O)C1CCCCC1	inactive
COc1cccc(C#Cc2ccc3c(c2)O[C@@H](CN(C)C(=O)c2ccccn2)[C@H](C)CN([C@@H](C)CO)S3(=O)=O)c1	inactive
C[C@H](CO)N1C[C@H](C)[C@@H](CN(C)C(=O)Nc2ccc(F)cc2)OCCCC[C@H](C)Oc2ccc(NS(=O)(=O)c3ccc(F)cc3)cc2C1=O	inactive
C[C@H]1CN([C@@H](C)CO)C(=O)Cc2cc(NS(=O)(=O)c3ccc(Cl)cc3)ccc2O[C@H]1CN(C)Cc1ccc(-c2ccccc2)cc1	active
COc1ccc(NC(=O)N(C)C[C@@H]2OCCCC[C@@H](C)Oc3ccc(NS(=O)(=O)c4ccccc4)cc3C(=O)N([C@@H](C)CO)C[C@H]2C)cc1	inactive
CN1C[C@H](O)COC[C@@H]2O[C@@H](CC(=O)N3CCN(c4ccccc4)CC3)CC[C@H]21	inactive
C[C@H]1CN([C@@H](C)CO)C(=O)Cc2cc(NC(=O)CCCCCC(=O)Nc3ccccc3N)ccc2O[C@@H]1CN(C)Cc1ccc(C(F)(F)F)cc1	inactive
CS(=O)(=O)CCNCc1ccc(-c2ccc3ncnc(Nc4ccc(OCc5cccc(F)c5)c(Cl)c4)c3c2)o1 [listing 1 of 2 here]	active
Cc1ccc(S(=O)(=O)Nc2ccc3c(c2)CC(=O)N([C@H](C)CO)C[C@H](C)[C@@H](CN(C)Cc2ccc(Cl)c(Cl)c2)O3)cc1	inactive
C[C@H]1CN([C@@H](C)CO)C(=O)c2cccc(NS(=O)(=O)c3ccc(F)cc3)c2O[C@H]1CN(C)C(=O)Nc1cccc2ccccc12	inactive
COc1ccc(NC(=O)Nc2cccc3c2O[C@@H](CN(C)Cc2ccc(-c4ccccc4)cc2)[C@@H](C)CN([C@H](C)CO)C3=O)cc1	inactive

Compound	cytotoxicity call
C[C@H]1CN([C@@H](C)CO)C(=O)c2cccc(NC(=O)Nc3ccc(C(F)(F)F)cc3)c2O[C@H]1CN(C)Cc1ccc(Oc2ccccc2)cc1	active
Cc1ccc(S(=O)(=O)Nc2ccc3c(c2)C(=O)N([C@H](C)CO)C[C@@H](C)[C@H](CN(C)C(=O)Nc2ccc(F)cc2)OCCCC[C@H](C)O3)cc1	active
COc1ccc2ccccc2c1-c1c(OC)ccc2ccccc12	inactive
COc1cccc(CNC(=O)C[C@H]2C=C[C@H](NC(=O)C3CCOCC3)[C@H](CO)O2)c1	inactive
CC(=O)N(C)C[C@@H]1Oc2ncc(C#C[C@@H](C)O)cc2C(=O)N([C@H](C)CO)C[C@@H]1C	inactive
C=CCN(Cc1ccccc1)C(=O)[C@@H]1N(CCOCCO)C(=O)[C@@H]2[C@H](C(=O)O)[C@@H]3C=C[C@@]21O3	inactive
CCCNC(=O)N1C[C@@H](C)[C@@H](OC)CN(C)C(=O)c2ccc(NS(=O)(=O)CC(F)(F)F)cc2OC[C@@H]1C	inactive
C[C@@H]1CN([C@H](C)CO)C(=O)c2cccc(NS(=O)(=O)c3ccc(F)cc3)c2O[C@@H]1CN(C)C(=O)Nc1cccc2ccccc12	inactive
COc1ccc(NC(=O)Nc2ccc3c(c2)CC(=O)N([C@H](C)CO)C[C@@H](C)[C@@H](CN(C)Cc2ccc(Oc4ccccc4)cc2)O3)cc1	inactive
Cc1noc(C)c1S(=O)(=O)N(C)C[C@@H]1OCCCC[C@H](C)Oc2ccc(NC(=O)Nc3ccccc3)cc2C(=O)N([C@H](C)CO)C[C@H]1C	active
C[C@@H]1CN([C@@H](C)CO)C(=O)c2cccc(NC(=O)c3nc4ccccc4s3)c2O[C@@H]1CN(C)S(C)(=O)=O	inactive
O=C(Nc1cccc(C(F)(F)F)c1)c1ccc2ccccc2c1	inactive
COc1ccc(S(=O)(=O)Nc2ccc3c(c2)C(=O)N([C@@H](C)CO)C[C@@H](C)[C@H](CN(C)S(=O)(=O)c2ccc(F)cc2)O3)cc1	inactive
Cc1ccc(S[C@]2(C(=O)NCc3ccccc3)CC(=O)N(Cc3cc(C(F)(F)F)cc(C(F)(F)F)c3)[C@@H]2c2ccc(CO)cc2)cc1	inactive
COc1ccc(NC(=O)CSC2=NC(C)=C(C(=O)Nc3nc4ccccc4s3)[C@H](c3ccco3)C2C#N)cc1 (some centres not stated)	inactive
Cc1ccc(S(=O)(=O)N(C)C[C@@H]2OCCCC[C@H](C)Oc3ccc(NC(=O)Cc4ccccc4)cc3C(=O)N([C@@H](C)CO)C[C@H]2C)cc1	inactive
Cc1ccc(S(=O)(=O)Nc2ccc3c(c2)C(=O)N([C@@H](C)CO)C[C@H](C)[C@@H](CN(C)C(=O)Nc2ccc(F)cc2)OCCCC[C@H](C)O3)cc1	inactive
Cc1noc(C)c1NC(=O)N(C)C[C@@H]1OCCCC[C@@H](C)Oc2ccc(NC(=O)Cc3ccccc3)cc2C(=O)N([C@H](C)CO)C[C@H]1C	inactive
CS(=O)(=O)CCNCc1ccc(-c2ccc3ncnc(Nc4ccc(OCc5cccc(F)c5)c(Cl)c4)c3c2)o1 [listing 2 of 2 here]	active
O=C(C[C@H]1CC[C@H]2[C@@H](COC[C@@H](O)CN2C(=O)c2cccnc2)O1)NCc1ccc(-c2ccccc2)cc1	inactive
c1ccc2c(CSc3nc4ccccc4s3)cccc2c1	inactive

Compound	cytotoxicity call
CC(C)NC(=O)Nc1ccc2c(c1)C(=O)N([C@@H](C)CO)C[C@@H](C)[C@@H](CN(C)S(=O)(=O)c1cccs1)O2	inactive
C[C@@H]1CN([C@@H](C)CO)C(=O)c2cc(NC(=O)C3CCCCC3)ccc2O[C@@H]1CN(C)Cc1ccc(C(F)(F)F)cc1	inactive
CC(C)NC(=O)Nc1ccc2c(c1)C(=O)N([C@H](C)CO)C[C@H](C)[C@@H](CN(C)S(=O)(=O)c1ccccc1)O2	inactive
C[C@H](CO)N1C[C@H](C)[C@@H](CN(C)C(=O)Nc2ccc3c(c2)OCO3)Oc2ccc(NC(=O)Cn3cnnn3)cc2CC1=O	inactive
Cc1noc(C)c1NC(=O)N(C)C[C@@H]1Oc2c(NC(=O)c3ccc(-c4nccs4)cc3)cccc2C(=O)N([C@H](C)CO)C[C@@H]1C	inactive
C[C@@H]1CN([C@@H](C)CO)C(=O)c2cc(NC(=O)Nc3ccc4c(c3)OCO4)ccc2O[C@H]1CN(C)Cc1ccc(C(F)(F)F)cc1	active
C=CCN1C(=O)[C@]2(O[C@H](CCO)[C@@H]([Si](C)(C)c3ccc(OC)cc3)[C@@H]2C)c2cc(N3C(=O)c4cccc5cccc3c45)ccc21	active
Cc1ccc(S(=O)(=O)N(c2cccc(-n3cc(CCC(=O)NO)nn3)c2)S(=O)(=O)c2ccc(C)cc2)cc1	active
C=CC[C@@H](CC(=O)N[C@H](CO)Cc1ccccc1)C(=O)NC[C@H](OC(=O)[C@@H](CC=C)Cc1ccc(F)cc1)c1ccccc1	active
C[C@H]1CN([C@@H](C)CO)C(=O)c2cc(NC(=O)Cc3cn(C)c4ccccc34)ccc2O[C@H]1CN(C)C(=O)Nc1cccc2ccccc12	inactive
C[C@@H]1CN([C@@H](C)CO)C(=O)Cc2cc(NC(=O)Nc3ccc(C(F)(F)F)cc3)ccc2O[C@H]1CN(C)Cc1ccc(C(=O)O)cc1	inactive
C[C@H]1CN([C@@H](C)CO)C(=O)Cc2cc(NC(=O)NC3CCCCC3)ccc2O[C@@H]1CN(C)C(=O)Nc1ccc(C(F)(F)F)cc1	inactive
C[C@@H]1CN([C@@H](C)CO)C(=O)c2cc(NC(=O)Nc3cccc4ccccc34)ccc2O[C@@H](C)CCCCO[C@@H]1CN(C)CC1CCCCC1	active
O=C(NCCCN1CCOCC1)Nc1ccc(Cc2ccc(NC(=O)NCCCN3CCOCC3)cc2)cc1	inactive
C[C@@H]1CCCCO[C@H](CN(C)Cc2ccncc2)[C@H](C)CN([C@@H](C)CO)C(=O)c2cc(NC(=O)Nc3ccc(F)cc3)ccc2O1	inactive
CC(C)NC(=O)Nc1ccc2c(c1)CC(=O)N([C@@H](C)CO)C[C@@H](C)[C@H](CN(C)Cc1ccc(Oc3ccccc3)cc1)O2	inactive
C[C@H]1CN([C@@H](C)CO)C(=O)c2cc(NC(=O)CCCN(C)C)ccc2O[C@@H]1CN(C)Cc1ccc(Oc2ccccc2)cc1	inactive
Cc1cc(C(=O)Nc2cccc3c2O[C@H](CN(C)S(=O)(=O)c2ccccc2)[C@H](C)CN([C@@H](C)CO)C3=O)n(C)n1	inactive
CNC(=O)c1c(F)cccc1Nc1nc(Nc2cc3c(cc2OC)CCN3C(=O)CN(C)C)nc2[nH]ccc12	active
C=CC1=C(C)c2cc3[nH]c(cc4nc(cc5[nH]c(cc1n2)c(C)c5CCC(=O)O)C(CCC(=O)O)=C4C)c(C)c3C=C	inactive
COc1ccc(NC(=O)Nc2ccc3c(c2)C(=O)N([C@@H](C)CO)C[C@H](C)[C@@H](CN(C)Cc2ccc(C(F)(F)F)cc2)OCCCC[C@H](C)O3)cc1	inactive

— the antibiotic and cytotoxicity screens of Wong et al. (2023)
